Measurements taken from the supplement of paper PMC10849652.
About 8,800 targets were measured; listed, in parts, are those with a hit and a random draw of the rest. About 0.5% of all pairs of compound and target were hits.

Columns and labels:
Assay in all cases: log2 fold change, soluble protein after heating vs DMSO (PISA); higher = thermal stabilisation; K562 lysate, 10 uM; active = over 0.2 and 3.5 SD of the protein, either way, in both replicates (recomputed)
alvocidib = compound: CN1CC[C@H](c2c(O)cc(O)c3c(=O)cc(-c4ccccc4Cl)oc23)[C@H](O)C1 [alvocidib]
In short: (§1)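 Quantification was by TMTpro 16plex LC-MS/MS with equalised channel sums, applied to the supernatant after 21,000xg for 90 min. Samples were crude K562 extract at 1 mg/mL protein in PBS pH 7.4 with 1 mM MgCl2, treated with 10 μM compound for 30 min, heated for 3 min across 48°C-58°C, pooled and brought to 0.5% NP-40 at 4°C. Values are log-two fold changes in thermal stability relative to solvent controls, from duplicates.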

Tubastatin A = compound: CN1CCc2c(c3ccccc3n2Cc2ccc(C(=O)NO)cc2)C1 [Tubastatin A]
In short: as §1

[1] = compound: CNC(=O)C1=CC=CC=C1NC2=NC(=NC=C2Cl)NC3=C(C=C(C=C3)N4CCOCC4)OC
In short: as §1

defactinib = compound: CNC(=O)c1ccc(Nc2ncc(C(F)(F)F)c(NCc3nccnc3N(C)S(C)(=O)=O)n2)cc1 [defactinib]
In short: as §1

[2] = compound: CNc1nc(-c2ccc3c(N)n[nH]c3c2)cc(N2C[C@@H](C(=O)NC3CCCCC3)CC[C@H]2C)n1
In short: as §1

encorafenib = compound: COC(=O)N[C@@H](C)CNc1nccc(-c2cn(C(C)C)nc2-c2cc(Cl)cc(NS(C)(=O)=O)c2F)n1 [encorafenib]
In short: as §1

[3] = compound: COC(=O)[C@H](CCSC)NC(=O)C1=C(C=C(C=C1)NC[C@H](CS)N)C2=CC=CC=C2
In short: as §1

alisertib = compound: COc1cc(Nc2ncc3c(n2)-c2ccc(Cl)cc2C(c2c(F)cccc2OC)=NC3)ccc1C(=O)O [alisertib]
In short: as §1

[4] = compound: COc1cc2nc(-c3cc(F)ccc3O)nc(N[C@@H]3CNC[C@H]3C(C)(C)O)c2cc1OC
In short: as §1

gefitinib = compound: COc1cc2ncnc(Nc3ccc(F)c(Cl)c3)c2cc1OCCCN1CCOCC1 [gefitinib]
In short: as §1

lapatinib = compound: CS(=O)(=O)CCNCc1ccc(-c2ccc3ncnc(Nc4ccc(OCc5cccc(F)c5)c(Cl)c4)c3c2)o1 [lapatinib]
In short: as §1

pictilisib = compound: CS(=O)(=O)N1CCN(Cc2cc3nc(-c4cccc5[nH]ncc45)nc(N4CCOCC4)c3s2)CC1 [pictilisib]
In short: as §1

crizotinib = compound: C[C@@H](Oc1cc(-c2cnn(C3CCNCC3)c2)cnc1N)c1c(Cl)ccc(F)c1Cl [crizotinib]
In short: as §1

[5] = compound: C[C@H](C1=CC=C(C=C1)C(=O)NC2=C3C=CNC3=NC=C2)N
In short: as §1

duvelisib = compound: C[C@H](Nc1ncnc2nc[nH]c12)c1cc2cccc(Cl)c2c(=O)n1-c1ccccc1 [duvelisib]
In short: as §1

gandotinib = compound: Cc1cc(Nc2cc(CN3CCOCC3)c3nc(C)c(Cc4ccc(Cl)cc4F)n3n2)n[nH]1 [gandotinib]
In short: as §1

tozasertib = compound: Cc1cc(Nc2cc(N3CCN(C)CC3)nc(Sc3ccc(NC(=O)C4CC4)cc3)n2)n[nH]1 [tozasertib]
In short: as §1

doramapimod = compound: Cc1ccc(-n2nc(C(C)(C)C)cc2NC(=O)Nc2ccc(OCCN3CCOCC3)c3ccccc23)cc1 [doramapimod]
In short: as §1

bafetinib = compound: Cc1ccc(NC(=O)c2ccc(CN3CC[C@H](N(C)C)C3)c(C(F)(F)F)c2)cc1Nc1nccc(-c2cncnc2)n1 [bafetinib]
In short: as §1

[6] = compound: Cc1cccc(CC(=O)N2CCc3c2ccc(-c2cn(C)c4ncnc(N)c24)c3F)n1
In short: as §1

Measured: log2 fold change

GNB1 (UniProt P62873)
inactive: alvocidib -0.095 | Tubastatin A 0.029 | [1] -0.023 | defactinib -0.028 | [2] -0.011 | encorafenib 0.007 | [3] 0.003 | alisertib -0.023 | [4] -0.011 | gefitinib -0.128 | lapatinib 0.054 | pictilisib -0.022 | crizotinib -0.106 | [5] -0.114 | duvelisib 0.003 | gandotinib 0.04 | tozasertib -0.023 | doramapimod 0.079 | bafetinib 0.123 | [6] 0.04

HNRNPLL (UniProt Q8WVV9)
Chain of UniProt Q8WVV9 (Q8WVV9 whole entry, looked up): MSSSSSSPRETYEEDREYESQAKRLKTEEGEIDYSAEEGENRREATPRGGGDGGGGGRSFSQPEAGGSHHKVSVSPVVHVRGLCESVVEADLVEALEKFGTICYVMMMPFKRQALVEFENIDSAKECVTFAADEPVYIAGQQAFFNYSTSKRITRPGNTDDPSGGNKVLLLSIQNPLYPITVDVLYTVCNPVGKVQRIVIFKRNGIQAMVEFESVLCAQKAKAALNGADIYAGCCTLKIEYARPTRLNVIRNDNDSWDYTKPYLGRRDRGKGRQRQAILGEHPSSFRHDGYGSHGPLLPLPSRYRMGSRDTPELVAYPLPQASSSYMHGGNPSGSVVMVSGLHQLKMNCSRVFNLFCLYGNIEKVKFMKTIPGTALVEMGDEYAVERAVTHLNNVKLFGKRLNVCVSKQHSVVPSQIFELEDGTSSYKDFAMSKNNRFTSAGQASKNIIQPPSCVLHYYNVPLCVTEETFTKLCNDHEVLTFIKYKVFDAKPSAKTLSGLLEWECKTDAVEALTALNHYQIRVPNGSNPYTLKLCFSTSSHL
inactive: alvocidib 0.015 | Tubastatin A -0.164 | [1] 0.021 | defactinib 0.035 | [2] -0.016 | encorafenib 0.082 | [3] -0.07 | alisertib -0.016 | [4] 0.011 | gefitinib -0.052 | lapatinib 0.017 | pictilisib -0.026 | crizotinib -0.038 | [5] -0.01 | duvelisib -0.016 | gandotinib -0.031 | tozasertib 0 | doramapimod 0.01 | bafetinib -0.031 | [6] 0.027

GOLGA1 (UniProt Q92805)
inactive: alvocidib -0.027 | Tubastatin A 0.051 | [1] 0.035 | defactinib -0.017 | [2] 0.011 | encorafenib 0.028 | [3] -0.093 | alisertib -0.017 | [4] -0.18 | gefitinib -0.024 | pictilisib 0.007 | crizotinib 0.012 | [5] 0.056 | duvelisib -0.101 | gandotinib 0.024 | tozasertib -0.087 | doramapimod 0.001 | bafetinib -0.066 | [6] -0.025
active: lapatinib -0.406

ICAM2 (UniProt P13598)
active: [5] 0.293
inactive: alvocidib 0.078 | Tubastatin A 0.017 | [1] 0.032 | defactinib 0.039 | [2] -0.019 | encorafenib -0.026 | [3] -0.065 | alisertib -0.016 | [4] 0.009 | gefitinib -0.02 | lapatinib -0.008 | pictilisib -0.08 | crizotinib -0.002 | duvelisib -0.035 | gandotinib -0.04 | tozasertib -0.01 | doramapimod -0.014 | bafetinib 0.013 | [6] -0.075

GTF2H1 (UniProt P32780)
Chain of UniProt P32780 (P32780 whole entry, looked up): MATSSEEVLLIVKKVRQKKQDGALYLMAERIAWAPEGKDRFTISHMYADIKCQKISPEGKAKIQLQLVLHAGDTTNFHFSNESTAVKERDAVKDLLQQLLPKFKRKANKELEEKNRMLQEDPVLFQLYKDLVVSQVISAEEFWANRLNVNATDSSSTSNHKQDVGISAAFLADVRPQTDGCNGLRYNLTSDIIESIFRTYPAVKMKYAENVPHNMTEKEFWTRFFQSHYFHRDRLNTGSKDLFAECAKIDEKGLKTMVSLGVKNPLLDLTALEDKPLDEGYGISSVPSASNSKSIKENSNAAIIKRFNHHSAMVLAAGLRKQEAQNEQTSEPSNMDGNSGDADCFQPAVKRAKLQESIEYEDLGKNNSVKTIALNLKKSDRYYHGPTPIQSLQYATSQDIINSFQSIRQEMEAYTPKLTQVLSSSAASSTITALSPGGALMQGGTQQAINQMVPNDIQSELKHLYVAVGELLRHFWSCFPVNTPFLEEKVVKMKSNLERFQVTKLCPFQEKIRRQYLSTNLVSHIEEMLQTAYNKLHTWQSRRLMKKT
inactive: alvocidib -0.053 | Tubastatin A -0.023 | [1] 0.05 | defactinib 0.041 | [2] 0.031 | encorafenib -0.004 | [3] -0.059 | alisertib 0.065 | [4] -0.021 | gefitinib -0.015 | lapatinib -0.03 | pictilisib -0.017 | crizotinib -0.028 | [5] 0.032 | duvelisib 0.023 | gandotinib 0.035 | tozasertib -0.019 | doramapimod -0.001 | bafetinib -0.03 | [6] -0.021

HNRNPDL (UniProt O14979)
inactive: alvocidib 0.01 | Tubastatin A -0.017 | [1] 0.018 | defactinib -0.006 | [2] -0.002 | encorafenib -0.028 | [3] -0.017 | alisertib 0.04 | [4] -0.005 | gefitinib -0.029 | lapatinib 0.04 | pictilisib -0.002 | crizotinib -0.005 | [5] 0.016 | duvelisib 0.04 | gandotinib -0.025 | tozasertib -0.056 | doramapimod 0.104 | bafetinib 0.072 | [6] -0.035

GTF2A1 (UniProt P52655)
Chain of UniProt P52655 (P52655 whole entry, looked up): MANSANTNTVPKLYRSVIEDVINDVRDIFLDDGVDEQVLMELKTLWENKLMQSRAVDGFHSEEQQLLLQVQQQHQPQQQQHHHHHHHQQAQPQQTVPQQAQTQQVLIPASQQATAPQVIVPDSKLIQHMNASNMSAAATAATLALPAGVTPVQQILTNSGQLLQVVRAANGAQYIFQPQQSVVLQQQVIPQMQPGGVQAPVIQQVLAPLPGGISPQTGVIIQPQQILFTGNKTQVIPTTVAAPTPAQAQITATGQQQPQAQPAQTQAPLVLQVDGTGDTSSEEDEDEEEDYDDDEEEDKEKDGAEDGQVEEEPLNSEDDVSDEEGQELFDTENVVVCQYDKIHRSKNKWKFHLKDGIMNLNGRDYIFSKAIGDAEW
inactive: alvocidib 0.165 | Tubastatin A 0.006 | [1] -0.047 | defactinib 0.033 | [2] 0.048 | encorafenib -0.005 | [3] -0.026 | alisertib -0.029 | [4] -0.024 | gefitinib 0.008 | lapatinib 0.034 | pictilisib 0.011 | crizotinib 0.055 | duvelisib 0.009 | gandotinib -0.141 | tozasertib 0.064 | doramapimod 0.028 | bafetinib 0.026 | [6] -0.111
active: [5] 0.327

HSPA8 (UniProt P11142)
inactive: alvocidib 0.005 | Tubastatin A 0.056 | [1] -0.036 | defactinib -0.003 | [2] -0.019 | encorafenib -0.004 | [3] 0.009 | alisertib 0.002 | [4] -0.004 | gefitinib 0.008 | lapatinib 0.004 | pictilisib 0.022 | crizotinib 0.023 | [5] 0.012 | duvelisib 0.005 | gandotinib -0.014 | tozasertib 0.006 | doramapimod 0.001 | bafetinib 0.059 | [6] -0.01

GNL3 (UniProt Q9BVP2)
Chain of UniProt Q9BVP2 (Q9BVP2 whole entry, looked up): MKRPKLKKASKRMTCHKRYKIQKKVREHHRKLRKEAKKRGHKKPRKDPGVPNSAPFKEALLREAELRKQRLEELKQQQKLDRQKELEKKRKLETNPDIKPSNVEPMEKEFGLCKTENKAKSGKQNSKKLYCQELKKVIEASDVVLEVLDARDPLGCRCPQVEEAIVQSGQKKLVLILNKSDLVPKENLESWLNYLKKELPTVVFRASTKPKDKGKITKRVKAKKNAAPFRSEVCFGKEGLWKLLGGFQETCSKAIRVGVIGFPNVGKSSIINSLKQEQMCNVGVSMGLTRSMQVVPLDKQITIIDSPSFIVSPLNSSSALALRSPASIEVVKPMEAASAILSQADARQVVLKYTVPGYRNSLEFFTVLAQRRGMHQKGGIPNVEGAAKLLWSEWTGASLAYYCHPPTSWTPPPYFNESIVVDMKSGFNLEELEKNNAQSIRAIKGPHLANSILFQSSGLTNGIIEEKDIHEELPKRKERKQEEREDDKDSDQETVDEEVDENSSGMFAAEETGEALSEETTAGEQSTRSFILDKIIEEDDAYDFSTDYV
active: [3] 0.252
inactive: alvocidib 0.023 | Tubastatin A 0.008 | [1] 0.055 | defactinib -0.002 | [2] 0.038 | encorafenib 0.014 | alisertib -0.006 | [4] 0.033 | gefitinib -0.029 | lapatinib -0.058 | pictilisib -0.018 | crizotinib -0.134 | [5] 0.097 | duvelisib 0.004 | gandotinib -0.115 | tozasertib -0.013 | doramapimod 0.039 | bafetinib -0.128 | [6] -0.031

INF2 (UniProt Q27J81)
inactive: alvocidib -0.027 | Tubastatin A -0.062 | [1] 0.022 | defactinib 0.117 | [2] -0.104 | encorafenib -0.068 | [3] 0.083 | alisertib -0.008 | [4] -0.01 | gefitinib -0.009 | lapatinib 0.024 | pictilisib -0.019 | crizotinib -0.043 | [5] 0.002 | duvelisib -0.051 | gandotinib -0.001 | tozasertib 0.04 | doramapimod 0.049 | bafetinib -0.068 | [6] 0.128

INTS5 (UniProt Q6P9B9)
inactive: alvocidib 0.038 | Tubastatin A -0.055 | [1] 0.027 | defactinib 0.017 | [2] -0.047 | encorafenib 0.02 | [3] -0.259 | alisertib 0.028 | [4] 0.013 | gefitinib 0.045 | lapatinib -0.688 | pictilisib 0.018 | crizotinib -0.082 | [5] 0.048 | duvelisib -0.022 | gandotinib -0.235 | tozasertib 0.009 | doramapimod -0.002 | bafetinib -0.092 | [6] 0.054

IRAK1 (UniProt P51617)
Chain of UniProt P51617 (P51617 whole entry, looked up): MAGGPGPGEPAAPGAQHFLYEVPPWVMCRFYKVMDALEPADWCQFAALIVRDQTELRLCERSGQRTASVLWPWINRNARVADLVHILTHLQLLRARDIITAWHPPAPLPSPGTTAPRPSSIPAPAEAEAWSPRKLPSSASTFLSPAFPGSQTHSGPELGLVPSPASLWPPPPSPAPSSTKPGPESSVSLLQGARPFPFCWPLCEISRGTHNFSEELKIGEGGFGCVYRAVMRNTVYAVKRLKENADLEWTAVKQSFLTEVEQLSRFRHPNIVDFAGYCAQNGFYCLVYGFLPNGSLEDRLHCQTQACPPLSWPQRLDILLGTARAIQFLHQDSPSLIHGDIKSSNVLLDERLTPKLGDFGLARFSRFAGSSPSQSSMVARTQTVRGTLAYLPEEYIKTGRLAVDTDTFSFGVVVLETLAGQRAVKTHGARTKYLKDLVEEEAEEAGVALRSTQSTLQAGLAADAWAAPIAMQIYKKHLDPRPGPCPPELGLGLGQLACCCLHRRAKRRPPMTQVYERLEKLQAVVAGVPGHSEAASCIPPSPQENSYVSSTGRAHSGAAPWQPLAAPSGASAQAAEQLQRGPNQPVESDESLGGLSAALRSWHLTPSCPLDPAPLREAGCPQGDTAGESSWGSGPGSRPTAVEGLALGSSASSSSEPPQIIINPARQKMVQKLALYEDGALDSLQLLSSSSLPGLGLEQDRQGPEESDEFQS
inactive: alvocidib -0.104 | Tubastatin A -0.038 | [1] 0.314 | defactinib 0.086 | [2] 0.121 | [3] 0.062 | alisertib -0.01 | [4] 0.096 | gefitinib 0.022 | lapatinib 0.023 | pictilisib -0.008 | [5] -0.111 | duvelisib -0.169 | gandotinib 0.26 | tozasertib -0.116 | doramapimod 0.172 | bafetinib -0.036 | [6] 0.168
active: encorafenib 0.812 | crizotinib 0.799

IMPACT (UniProt Q9P2X3)
Chain of UniProt Q9P2X3 (Q9P2X3 whole entry, looked up): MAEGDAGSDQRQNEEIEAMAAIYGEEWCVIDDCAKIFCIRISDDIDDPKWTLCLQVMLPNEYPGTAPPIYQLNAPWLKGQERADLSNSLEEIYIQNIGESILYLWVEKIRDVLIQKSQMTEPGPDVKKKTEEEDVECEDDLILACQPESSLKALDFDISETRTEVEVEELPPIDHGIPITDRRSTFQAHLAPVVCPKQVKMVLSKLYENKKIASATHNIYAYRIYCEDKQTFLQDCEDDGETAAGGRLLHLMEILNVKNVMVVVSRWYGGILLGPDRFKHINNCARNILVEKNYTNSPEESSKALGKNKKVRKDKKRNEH
inactive: alvocidib 0.002 | Tubastatin A -0.04 | [1] -0.006 | defactinib 0.013 | [2] -0.05 | encorafenib 0.063 | [3] -0.083 | alisertib -0.024 | [4] -0.044 | gefitinib 0.167 | lapatinib 0.012 | pictilisib 0.044 | crizotinib 0.083 | [5] 0.077 | duvelisib -0.015 | gandotinib 0.065 | tozasertib 0.026 | doramapimod -0.044 | bafetinib -0.098 | [6] -0.096

INTS1 (UniProt Q8N201)
inactive: alvocidib 0.009 | Tubastatin A -0.028 | [1] 0.013 | defactinib 0.019 | [2] 0.004 | encorafenib 0.028 | [3] -0.018 | alisertib 0.021 | [4] 0.007 | gefitinib -0.04 | lapatinib -0.051 | pictilisib -0.011 | crizotinib -0.067 | [5] 0.05 | duvelisib -0.04 | gandotinib -0.136 | tozasertib 0.007 | doramapimod -0.001 | bafetinib -0.164 | [6] 0.031

IARS (UniProt P41252)
Chain of UniProt P41252 (P41252 whole entry, looked up): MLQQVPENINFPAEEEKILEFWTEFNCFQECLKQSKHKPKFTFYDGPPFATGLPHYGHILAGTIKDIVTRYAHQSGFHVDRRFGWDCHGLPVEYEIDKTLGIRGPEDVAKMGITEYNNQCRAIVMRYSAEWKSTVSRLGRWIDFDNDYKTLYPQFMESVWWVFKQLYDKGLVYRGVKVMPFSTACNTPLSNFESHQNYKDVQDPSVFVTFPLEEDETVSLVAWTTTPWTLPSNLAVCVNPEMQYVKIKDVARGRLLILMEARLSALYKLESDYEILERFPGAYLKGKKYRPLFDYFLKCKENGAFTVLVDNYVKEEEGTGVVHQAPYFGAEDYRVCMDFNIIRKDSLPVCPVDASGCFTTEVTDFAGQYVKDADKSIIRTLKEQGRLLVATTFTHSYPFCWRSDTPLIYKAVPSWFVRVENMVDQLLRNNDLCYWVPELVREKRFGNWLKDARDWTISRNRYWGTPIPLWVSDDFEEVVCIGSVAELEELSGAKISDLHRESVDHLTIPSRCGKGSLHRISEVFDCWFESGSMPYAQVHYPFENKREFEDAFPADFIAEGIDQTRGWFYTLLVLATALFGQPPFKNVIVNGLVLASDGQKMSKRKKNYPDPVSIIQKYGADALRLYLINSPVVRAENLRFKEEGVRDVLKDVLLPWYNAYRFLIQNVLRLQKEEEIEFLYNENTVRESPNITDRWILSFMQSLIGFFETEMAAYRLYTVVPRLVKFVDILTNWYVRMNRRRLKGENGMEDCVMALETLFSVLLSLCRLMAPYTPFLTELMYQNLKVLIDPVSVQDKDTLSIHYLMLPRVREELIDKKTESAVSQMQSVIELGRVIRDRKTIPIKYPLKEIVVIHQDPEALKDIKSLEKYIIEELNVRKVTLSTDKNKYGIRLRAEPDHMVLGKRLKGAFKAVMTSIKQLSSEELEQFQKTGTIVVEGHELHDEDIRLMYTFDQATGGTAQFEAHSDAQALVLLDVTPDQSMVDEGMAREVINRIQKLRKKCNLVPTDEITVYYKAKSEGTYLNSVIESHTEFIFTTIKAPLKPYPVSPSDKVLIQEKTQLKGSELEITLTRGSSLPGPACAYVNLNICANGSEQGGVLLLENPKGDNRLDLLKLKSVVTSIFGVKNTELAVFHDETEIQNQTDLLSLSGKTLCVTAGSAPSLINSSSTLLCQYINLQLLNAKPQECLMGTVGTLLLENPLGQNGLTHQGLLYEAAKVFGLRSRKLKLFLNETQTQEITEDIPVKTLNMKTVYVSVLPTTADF
inactive: alvocidib 0.006 | Tubastatin A -0.134 | [1] 0.01 | defactinib 0.02 | [2] -0.03 | encorafenib 0 | [3] 0.134 | alisertib 0.02 | [4] 0.008 | gefitinib -0.021 | lapatinib -0.032 | pictilisib -0.006 | crizotinib -0.045 | [5] 0.059 | duvelisib -0.001 | gandotinib -0.13 | tozasertib 0.013 | doramapimod 0.016 | bafetinib -0.015 | [6] -0.041

GPR108 (UniProt Q9NPR9)
Chain of UniProt Q9NPR9 (Q9NPR9 whole entry, looked up): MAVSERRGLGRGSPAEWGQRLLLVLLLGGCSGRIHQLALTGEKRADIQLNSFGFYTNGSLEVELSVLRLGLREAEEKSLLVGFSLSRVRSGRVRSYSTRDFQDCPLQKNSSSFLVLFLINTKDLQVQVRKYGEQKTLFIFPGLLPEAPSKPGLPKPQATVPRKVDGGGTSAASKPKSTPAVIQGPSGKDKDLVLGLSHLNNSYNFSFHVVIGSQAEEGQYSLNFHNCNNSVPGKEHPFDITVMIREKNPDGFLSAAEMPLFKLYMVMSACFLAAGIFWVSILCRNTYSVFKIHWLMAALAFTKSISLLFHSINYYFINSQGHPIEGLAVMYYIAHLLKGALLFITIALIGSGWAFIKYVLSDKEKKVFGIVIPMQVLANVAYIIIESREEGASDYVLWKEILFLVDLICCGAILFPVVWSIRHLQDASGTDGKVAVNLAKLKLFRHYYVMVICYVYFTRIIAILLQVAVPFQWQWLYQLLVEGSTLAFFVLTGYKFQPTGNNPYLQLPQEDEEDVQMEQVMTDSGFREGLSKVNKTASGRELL
active: gandotinib 0.237
inactive: alvocidib -0.068 | Tubastatin A -0.034 | [1] 0.075 | defactinib 0 | [2] 0.014 | encorafenib 0.11 | [3] -0.066 | alisertib 0.001 | [4] 0.047 | gefitinib 0.002 | lapatinib 0.022 | pictilisib 0.03 | crizotinib -0.01 | [5] -0.121 | duvelisib -0.043 | tozasertib 0.024 | doramapimod 0.04 | bafetinib 0.044 | [6] -0.043
